The list is not random: actives were taken first. Their share in the collection is about 4.1%.
DAX1 inh-1 = blocks DAX1 repression of SF-1 activated StAR promoter; inhibition, % at 6.8 µM; HEK293T StAR-luciferase reporter, SF-1/DAX-1 repression relief; AID 652010; 370,000 compounds, 1.1% hits;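 active means inhibition above the mean over all tested compounds plus 3 SD, cut at about 3.6% in these data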;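 further: higher inhibition means more luminescence from relief of DAX-1 repression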
hcDAF-12 act = H. contortus DAF-12 activation, primary screen. HEK293 hcDAF-12 lit1-tk-luc reporter, luminescence; 0% DMSO, 100% Δ7-dafachronic acid. activation, % at 6.8 µM. 370,000 compounds, 1.4% hits. AID 652067;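 active means activation above the mean of all tested compounds plus 3 SD, cut at about 5.5% in these data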
DAX1 inh-2 = inhibits human nuclear receptor DAX1; P51843; 340,000 compounds, 0.99% hits; inhibition, % at 6.75 µM; HEK293 Gal4-DAX1 luciferase reporter, luminescence;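 active means inhibition above the mean over all tested compounds plus 3 SD, cut at about 4.2% in these data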;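 further: inhibition shows as a rise in luminescence from relieved DAX1 repression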
Target sequence (P51843 207-470 limits assumed): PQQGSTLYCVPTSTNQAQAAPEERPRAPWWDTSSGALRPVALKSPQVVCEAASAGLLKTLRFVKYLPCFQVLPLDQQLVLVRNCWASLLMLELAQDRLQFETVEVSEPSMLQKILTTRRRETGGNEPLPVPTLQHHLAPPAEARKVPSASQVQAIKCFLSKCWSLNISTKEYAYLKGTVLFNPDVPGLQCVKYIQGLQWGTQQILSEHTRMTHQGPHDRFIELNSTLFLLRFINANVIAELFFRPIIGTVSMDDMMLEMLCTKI
hgDAF12 agonist = hgDAF-12 agonism, primary luciferase screen | HEK293 GAL4-hgDAF12 UAS-luciferase reporter, agonist luminescence; normalized to butyrate control | activation, % at 6.8 µM | 370,000 compounds, 1.8% hits | AID 687014;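 active means activation above a cutoff set at the mean of all screened compounds plus 3 SD, cut at about 10% in these data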
ssDAF-12 act = activators of S. stercoralis DAF-12 nuclear receptor; HEK293 ssDAF-12/GRIP1 lit1-tk-luc reporter, luminescence; % of 3 µM dafachronic acid response; activation, % at 6.8 µM; 370,000 compounds, 1% hits;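 active means activation above the mean over all tested compounds plus 3 SD, cut at about 0.9% in these data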
Numbers stand for hits; n = inactive; x = not tested or not shown.

SMILES	DAX1 inh-1	hcDAF-12 act	DAX1 inh-2	hgDAF12 agonist	ssDAF-12 act
CCOC(=O)C1(CC2CC2)CCN(C(=O)c2ocnc2C)CC1	n	n	4.3	n	n
COc1ccccc1CNC(=O)CN1C(=O)c2ccccc2S1(=O)=O	n	n	4.5	n	n
COc1ccc(C(=O)N/N=C\c2ccoc2)cc1	n	n	n	n	n
CS(=O)(=O)N(CC(=O)N1CCCC1)C1CCCCC1	n	n	n	n	n
CC(=O)C(C(c1ccccc1)N1CCCc2ccccc21)N1CCOCC1 (stereo not drawn)	n	n	n	n	1.1
CCc1nc(SCC(=O)Nc2cc(C)on2)c2c(C)c(C)sc2n1	n	n	5.7	n	n
O=C(N/N=C/c1ccccc1O)c1cccc(C(F)(F)F)c1	n	n	n	n	n
CCN(CCN1CCCC1)C(=O)c1cc(COc2ccccc2SC)on1	n	n	n	n	n
CCOC(=O)C(Cc1ccccc1)P(=O)(OCC)OCC (stereo not drawn)	x	n	x	n	n
COc1ccccc1C(=O)NNC(=O)c1ccc(C)cc1	n	n	n	n	n
COC(=O)[C@]12C[C@H](CC(=O)NCCC(C)C)C(=O)N(CCC3=CCCCC3)C1=C[C@H](C(C)C)O[C@@H]2C1CC1	n	n	x	n	n
CC(C)(C)C(=O)Nc1ccc(-c2cn3ccsc3n2)cc1	n	5.9	n	n	n
CN(c1ccccc1)S(=O)(=O)c1ccc(C(=O)NCC(c2ccco2)N2CCCCC2)cc1 (stereo not drawn)	n	n	n	n	n
CS(=O)(=O)N1CCc2cc(NC(=O)c3ccc(Cl)cc3Cl)ccc21	n	n	n	n	n
Nc1nonc1-c1noc(COc2ccccc2Cl)n1	n	n	n	n	n
CCOC(=O)CSc1nnc(Cn2c(=O)sc3ccccc32)n1-c1ccccc1C	n	n	n	n	n
O=C1c2ccccc2C(=O)N1CCCCON1C(=O)c2ccccc2C1=O	n	n	n	n	n
Cc1ccc(NC(=O)c2oc3ccccc3c2NC(=O)c2ccc3c(c2)OCO3)cc1	n	n	n	n	1.1
COC(=O)c1ccc2nc(-c3cccc(Cl)c3)c(Cc3cccc(Cl)c3)n2c1	n	n	x	n	0.9
Cn1cc(C=CC(=O)O)c2nccnc21	n	n	n	n	1.3
CC(C)CNc1ccc2c(c1)OC[C@H](C)NS2(=O)=O	n	n	x	n	n
O=C(O)Cc1sc(-c2ccc(Cl)cc2)nc1-c1ccccc1	n	n	n	n	n
CN(Cc1ccccc1)Cc1c(O)ccc2ccccc12	n	n	n	n	n
CCN1C(=O)/C(=C/C=C2/CCCN2C)OC1=S	n	n	n	13.1	n
S=C(c1ccc(-c2ccc(Br)cc2)o1)N1CCOCC1	n	n	x	12	n
SMILES	DAX1 inh-1	hcDAF-12 act	DAX1 inh-2	hgDAF12 agonist	ssDAF-12 act
CN(Cc1ccccc1)C(=O)C1CCN(S(=O)(=O)c2ccc(-n3cnnn3)cc2)CC1	n	n	n	n	n
Cc1ccccc1CNC(=O)Nc1ccc(Cl)cc1	n	n	5.5	n	n
Nc1ccc(N=Nc2ccc(O)cc2)c(N)n1	n	n	n	n	n
CC(C)c1ccc(N=C2NN=C(c3cccs3)CS2)cc1	n	n	7.2	n	n
Cc1nnc(SCc2ccc(F)cc2)s1	n	n	n	n	n
CC(C)c1ccc(S(=O)(=O)N2CCN(C(=O)C3CCCCC3)CC2)cc1	n	5.8	n	n	n
CCCCN(CC)CCNC(=O)c1cc2c(-c3ccccc3F)nn(C)c2s1	n	n	n	n	n
CN(C)C1(CN=Cc2cc(Cl)cc([N+](=O)[O-])c2O)CCCCC1	n	n	n	n	n
COc1ccccc1C(=O)NC1CCCCN(Cc2cccc(C(F)(F)F)c2)C1=O (stereo not drawn)	n	n	x	18.5	n
COC(=O)c1ccc(C)c(NC(=O)CN(c2cc(OC)ccc2OC)S(C)(=O)=O)c1	4.2	n	n	n	n
CCN(CC(=O)Nc1ccccc1C(F)(F)F)C(=O)c1oc2ccc(OC)cc2c1C	4.2	n	n	n	n

High-throughput results (PubChem BioAssay)
